Out of some 39,000 compounds screened, about 3,300 (8.5%) were called active. The entries come from a sample that favours actives as a whole.

The assay has as its system HepG2. Description: cytotoxicity call (relative viability < 0.9). The following applies: 10 µM.
For `CCOC(=O)c1c(CN2CCN(c3ccccc3C)CC2)n(-c2ccccc2)c2cc(Br)c(O)cc12`, the cytotoxicity call was “inactive”.
Next, `C[N+](C)(C)CCCCCC[N+](C)(C)C.[Br-].[Br-]`: “inactive”; `Clc1ccc(CCC(Cn2ccnc2)Sc2c(Cl)cccc2Cl)cc1` (stereo unspecified): “inactive”; `COc1ccc(NC(=O)N(C)C[C@@H]2OCCCC[C@H](C)Oc3ccc(NC(=O)Nc4ccc5c(c4)OCO5)cc3C(=O)N([C@H](C)CO)C[C@@H]2C)cc1`: “inactive”.
Next, `C[C@@H]1CN([C@@H](C)CO)C(=O)CCCn2nncc2CO[C@H]1CN(C)S(=O)(=O)c1ccc(C#N)cc1`: “inactive”; `C[C@@H]1CN([C@H](C)CO)C(=O)Cc2cc(NC(=O)NC3CCCCC3)ccc2O[C@H]1CN(C)Cc1ccc(Oc2ccccc2)cc1`: “inactive”; `CC(C)NC(=O)N(C)C[C@@H]1Oc2ccc(NC(=O)Cc3ccccc3)cc2CC(=O)N([C@@H](C)CO)C[C@@H]1C`: “inactive”.
Turning to `COc1ccc(S(=O)(=O)Nc2ccc3c(c2)C(=O)N([C@@H](C)CO)C[C@H](C)[C@@H](CN(C)C(=O)Nc2cccc4ccccc24)OCCCC[C@H](C)O3)cc1`, the cytotoxicity call is “inactive”.
`C[C@H]1CN([C@@H](C)CO)C(=O)Cc2cc(NC(=O)Cc3cn(C)c4ccccc34)ccc2O[C@H]1CN(C)Cc1ccc(-c2ccccc2)cc1`: the cytotoxicity call is “inactive”.
Next, `CCC1(O)C(=O)OCc2c1cc1n(c2=O)Cc2cc3cc(O)ccc3nc2-1` (stereo unspecified): “inactive”; `C[C@H](CO)N1C[C@H](C)[C@@H](CN(C)S(=O)(=O)c2ccc(Cl)cc2)Oc2ccc(NC(=O)C3CC3)cc2CC1=O`: “inactive”; `C[C@@H]1CCCCO[C@H](CN(C)S(C)(=O)=O)[C@@H](C)CN([C@@H](C)CO)C(=O)c2cc(NC(=O)Nc3ccc(C(F)(F)F)cc3)ccc2O1`: “inactive”.
On to `C[C@H](CO)N1C[C@H](C)[C@H](CN(C)Cc2cccc3c2OCCCO3)OCc2cn(nn2)CCCC1=O`, for which the cytotoxicity call is “inactive”.
For `C[C@H](CO)N1C[C@H](C)[C@H](CN(C)Cc2ccccc2)Oc2ccc(NC(=O)CCCCCC(=O)Nc3ccccc3N)cc2C1=O`, the cytotoxicity call was “inactive”.
Then `CC1=C(C)C(=O)C(C(CCCCCC(=O)O)c2ccccc2)=C(C)C1=O` (stereo unspecified), with “inactive”.
In the case of `C[C@H](CO)N1C[C@H](C)[C@H](CN(C)C(=O)Nc2ccc(F)cc2)OCCCC[C@H](C)Oc2ccc(NC(=O)Nc3ccc(C(F)(F)F)cc3)cc2C1=O`, the cytotoxicity call was “inactive”.
Then `CCC(=O)C12CC3CC(CC(C3)C1)C2`, with “inactive”; and `C[C@H]1CN([C@@H](C)CO)C(=O)Cc2cc(NC(=O)Nc3ccc(F)cc3)ccc2O[C@H]1CN(C)Cc1ccc(C(F)(F)F)cc1`, with “active”.
Next, `C[C@@H]1CN([C@H](C)CO)C(=O)c2cc(NS(=O)(=O)c3ccc(F)cc3)ccc2O[C@@H](C)CCCCO[C@H]1CN(C)CC1CCCCC1`: “active”; `CCC(=O)Nc1ccc(Cl)cc1`: “inactive”; `Cc1noc(C)c1NC(=O)Nc1ccc2c(c1)CC(=O)N([C@H](C)CO)C[C@H](C)[C@H](CN(C)CC1CC1)O2`: “inactive”.
As for `COCC(=O)N1C[C@H](C)[C@@H](OC)CN(C)C(=O)c2cc(NC(=O)Nc3ccccc3)ccc2OC[C@H]1C`, the cytotoxicity call is “inactive”.
For the compound `C[C@H](CO)N1C[C@H](C)[C@H](CN(C)C(=O)c2ccccn2)Oc2cc(C#Cc3ccccc3)ccc2S1(=O)=O`, the cytotoxicity call is “inactive”.
Then `O=C1CCCSc2ccccc21`, with “inactive”.
Then `C[C@@H]1CCCCO[C@@H](CN(C)C(=O)NC2CCCCC2)[C@@H](C)CN([C@@H](C)CO)C(=O)c2cc(NS(=O)(=O)c3cccs3)ccc2O1`, with “inactive”; and `COc1ccc2c(c1)/C(=N\O)C(=O)N2`, with “inactive”.
Next, `C[C@@H]1CN([C@H](C)CO)S(=O)(=O)c2ccc(C#Cc3ccc(F)cc3)cc2O[C@H]1CN(C)S(C)(=O)=O`: “inactive”.
In the case of `COc1ccc(S(=O)(=O)Nc2ccc3c(c2)C(=O)N([C@H](C)CO)C[C@@H](C)[C@@H](CN(C)C(=O)Nc2cccc4ccccc24)O3)cc1`, the cytotoxicity call was “inactive”.
As to `Cc1ccc(S(=O)(=O)Nc2ccc3c(c2)C(=O)N([C@@H](C)CO)C[C@H](C)[C@H](CN(C)S(=O)(=O)c2ccc(C)cc2)OCCCC[C@H](C)O3)cc1`, the cytotoxicity call is “active”.
In the case of `Cc1noc(C)c1S(=O)(=O)N(C)C[C@@H]1OCc2cn(nn2)CCCC(=O)N([C@H](C)CO)C[C@@H]1C`, the cytotoxicity call was “inactive”.
Regarding `CC[C@@H](C)SSc1ncc[nH]1`, the cytotoxicity call was “inactive”.
Then `C[C@H](CO)N1C[C@H](C)[C@H](CN(C)Cc2ccc(Cl)c(Cl)c2)Oc2ccc(NS(=O)(=O)c3ccc(Cl)cc3)cc2CC1=O`, with “active”; and `COc1ccc([Si](C)(C)[C@H]2[C@H](CCn3cc([C@H](O)c4ccccc4)nn3)O[C@@]3(C(=O)N(c4ccccc4)c4ccccc43)[C@@H]2C)cc1`, with “inactive”.
Then `C[C@@H]1CN([C@@H](C)CO)C(=O)c2cc(NS(=O)(=O)c3cccs3)ccc2O[C@@H](C)CCCCO[C@H]1CN(C)Cc1ccc2c(c1)OCO2`, with “inactive”.
On to `CCN(CC)c1ccc(N2CC=C[C@@]34O[C@@H]5/C=C\CCCOC(=O)[C@@H]5[C@H]3C(=O)N(CCCCCCO)[C@@H]4C2=O)cc1`, for which the cytotoxicity call is “inactive”.
As to `CCOC(=O)C1=C(C)NC(C)=C(C(=O)OC)C1c1cccc(Cl)c1Cl` (stereo unspecified), the cytotoxicity call was “inactive”.
Then `C[C@@H]1CCCCO[C@H](CN(C)Cc2ccc(Cl)c(Cl)c2)[C@H](C)CN([C@@H](C)CO)C(=O)c2cc(NC(=O)CCC(F)(F)F)ccc2O1`, with “active”; and `CC(C)(O)c1ccccc1CCC(SCC1(CC(=O)[O-])CC1)c1cccc(C=Cc2ccc3ccc(Cl)cc3n2)c1.[Na+]` (stereo unspecified), with “inactive”; and `C[C@@H]1CCCCO[C@H](CN(C)S(=O)(=O)c2ccc(Cl)cc2)[C@H](C)CN([C@H](C)CO)C(=O)c2cc(NC(=O)Cc3ccccc3)ccc2O1`, with “active”.
Next, `C[C@H]1CN([C@@H](C)CO)C(=O)c2cccc(NC(=O)C3CC3)c2O[C@@H]1CN(C)C(=O)NC1CCCCC1`: “inactive”; `C[C@H]1CN([C@@H](C)CO)C(=O)Cc2cc(NC(=O)Nc3ccc(F)cc3)ccc2O[C@H]1CN(C)Cc1ccc(Oc2ccccc2)cc1`: “active”.
Then `O=[N+]([O-])c1ccc(/C=C/CN(C/C=C/c2ccc([N+](=O)[O-])cc2)CCCCNS(=O)(=O)c2cccc3cnccc23)cc1`, with “inactive”; and `O=C([O-])C(O)C(O)C(O)C(O)C(O)CO.O=C([O-])C(O)C(O)C(O)C(O)C(O)CO.[Ca+2]` (stereo unspecified), with “inactive”.
In the case of `C[C@@H](CO)N1CC[C@H](CN(C)Cc2ccc(Oc3ccccc3)cc2)Oc2c(NC(=O)c3ccncc3)cccc2C1=O`, the cytotoxicity call was “inactive”.
On to `CNC(=O)[C@@]12CCC3(CCN(C(=O)COC)CC3)[C@H]1CN(S(C)(=O)=O)C2`, for which the cytotoxicity call was “inactive”.
Then `NC(C(=O)O)C(O)c1ccc(O)c(O)c1` (stereo unspecified), with “active”; and `COc1ccc(CCNC(=O)c2cc3c(=O)n4cccc(C)c4nc3n(CCCN3CCOCC3)c2=N)cc1`, with “active”; and `C[C@H](CO)N1C[C@H](C)[C@H](CN(C)C(=O)Nc2cccc3ccccc23)OCCCC[C@H](C)Oc2ccc(NS(=O)(=O)c3ccc(F)cc3)cc2C1=O`, with “inactive”.
Next, `C[C@@H]1CN([C@@H](C)CO)C(=O)c2cc(NC(=O)Nc3ccc(C(F)(F)F)cc3)ccc2O[C@@H](C)CCCCO[C@H]1CN(C)Cc1ccccc1`: “active”.
As for `CC(C)CC#Cc1ccc2c(c1)O[C@H](CN(C)C(=O)C1CCOCC1)[C@H](C)CN([C@@H](C)CO)S2(=O)=O`, the cytotoxicity call was “inactive”.
Then `Cc1ccc(S(=O)(=O)N(C)C[C@@H]2Oc3cc(C#Cc4ccccc4)ccc3S(=O)(=O)N([C@@H](C)CO)C[C@@H]2C)cc1`, with “inactive”.
As to `C[C@@H]1CN([C@H](C)CO)C(=O)c2cc(NC(=O)Nc3cccc4ccccc34)ccc2O[C@@H](C)CCCCO[C@@H]1CN(C)C(=O)C1CCCCC1`, the cytotoxicity call is “inactive”.
As for `CN1CCN(C)[C@@H](CO)C1`, the cytotoxicity call was “inactive”.
Then `C[C@@H]1CCCCO[C@H](CN(C)C(=O)CCC(F)(F)F)[C@H](C)CN([C@@H](C)CO)C(=O)c2cc(NC(=O)CCCCCC(=O)Nc3ccccc3N)ccc2O1`, with “inactive”; and `CC(C)CC#Cc1ccc2c(c1)O[C@@H](CN(C)CC1CCOCC1)[C@H](C)CN([C@@H](C)CO)S2(=O)=O`, with “active”; and `CN(C)Cc1ccc(O)c(CN(C)C)n1`, with “inactive”.
Take `CC(C)CC#Cc1ccc2c(c1)O[C@@H](CN(C)C(=O)c1cccnc1)[C@@H](C)CN([C@H](C)CO)S2(=O)=O`: the cytotoxicity call is “inactive”.
Then `C[C@@H]1CCCCO[C@@H](CN(C)Cc2ccccc2)[C@@H](C)CN([C@H](C)CO)C(=O)c2cc(NC(=O)CCCCCC(=O)Nc3ccccc3N)ccc2O1`, with “inactive”; and `Nc1nc2nc[nH]c2c(=O)[nH]1`, with “inactive”; and `C[C@@H]1CN([C@@H](C)CO)C(=O)c2cccc(NC(=O)C3CC3)c2O[C@H]1CN(C)Cc1ccc(Oc2ccccc2)cc1`, with “inactive”.
Next, `COc1cccc(S(=O)(=O)N[C@@H]2CC[C@H](CCn3cc(-c4ccccc4OC)nn3)O[C@@H]2CO)c1`: “inactive”; `CC(C)C(O)=C1C(=O)OC(c2ccoc2)C2(C)C(O)C(O)C34OC5(C)OC3(C12)C(O)C1(O)C(O)C2(C)CC1(O5)C4(C)C2CC(=O)O` (stereo unspecified): “inactive”; `C[C@H](CO)N1C[C@H](C)[C@H](CN(C)C(=O)c2ccccc2F)Oc2ncc(C#Cc3ccncc3)cc2C1=O`: “inactive”.
Then `COc1ccc(CNC(=O)C[C@@H]2C[C@@H]3c4cc(NC(=O)NC5CCCC5)ccc4O[C@@H]3[C@@H](CO)O2)cc1`, with “inactive”.
Take `C[C@H]1[C@H]([Si](C)(C)F)[C@@H](CC(=O)N(CCO)Cc2ccccc2)O[C@]12C(=O)N(c1ccccc1)c1ccccc12`: the cytotoxicity call is “inactive”.
Then `Cn1c(=O)c(=O)n(C)c2cc(S(=O)(=O)N3CCOCC3)ccc21`, with “inactive”; and `O=C(C[C@@H]1CC[C@H](NS(=O)(=O)c2ccc(F)cc2)[C@@H](CO)O1)N1CCC(Cc2ccccc2)CC1`, with “inactive”; and `Cc1ccc(S(=O)(=O)Nc2ccc3c(c2)C(=O)N(C)[C@H]2CC[C@@H](CC(=O)NCCc4ccncc4)O[C@@H]2CO3)cc1`, with “inactive”.
Then `C[C@H](CO)N1C[C@H](C)[C@H](CN(C)Cc2ccccn2)Oc2ncc(C#Cc3ccc(F)cc3)cc2C1=O`, with “inactive”; and `COc1cc2c(cc1OC)-c1cc3ccc(OC)c(OC)c3c[n+]1CC2.[Cl-]`, with “inactive”; and `OC[C@@H]1CC[C@@H]2O[C@H](CCc3ccc(C#CCc4ccccc4)cc3)[C@@H](n3cc(-c4ccccc4)nn3)C[C@@H]2O1`, with “inactive”.
